High-throughput results: PubChem BioAssay, National Center for Advancing Translational Sciences (NCATS)
KB-V1 MDR tox – KB-V1 MDR subline cytotoxicity; KB-V1 MDR cells viability, CellTiter-Glo, 72 h; Potency, µM (top dose mostly 46.1 µM), usual class: cytotoxic; actives 3.4% (n = 400,000); note: % is set by controls: 0 for no effect and ±100 for the full control effect; nearly all actives have a fitted effect of over 60% in size
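Cells of the MDR subline KB-V1 are plated, dosed with compound at multiple concentrations, and incubated 72 h at 37 degrees C; CellTiter-Glo is then added and luminescence read after 10 min.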
MCF10A rerep – DNA re-replication induction in MCF 10a cells | MCF 10A DNA re-replication, Hoechst nuclear intensity, 48 h | Potency, µM (series often up to 46.1 µM), inactives show top-dose activity, positive = re-replication, usual class: activators | actives 2.9% (n = 350,000) | AID 624296; note: % of control where 0% means no effect; nearly all actives have a fitted effect of over 50% in size
HT1080 IDH1KD tx – kills HT-1080 cells with IDH1 knockdown | HT-1080 IDH1 knockdown viability, ATP luminescence, 48 h | Potency, µM (top dose mostly 46.1 µM), without a hit: top-dose activity, negative = toxicity, hits mostly cytotoxic | actives 2% (n = 360,000) | AID 686971;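 note: 0% = DMSO wells and -100% = cell-free medium wells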
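% activity derives from luminescence (CellTiter-Glo), normalised to DMSO and no-cell wells. HT-1080-IDH1KD cells, 750/well, had 48 h compound exposure at 37 °C.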
HT1080NT lethal – kills 2HG-producing HT-1080-NT fibrosarcoma cells | actives 1.6% (n = 360,000) | HT-1080-NT fibrosarcoma viability, CellTiter-Glo ATP luminescence, 48 h | Potency, µM (doses to about 46.1 µM), without a hit: top-dose activity, negative = less viability, most hits filed as cytotoxic;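 note: NT is the 2HG producing partner of a matched IDH1 knockdown line; 0% = DMSO-treated cells and -100% = media-only wells without cells; nearly all actives have a fitted effect of over 55% in size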
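Read-out is CellTiter-Glo luminescence after 10 minutes at room temperature, following 48 hours' compound treatment of HT-1080-NT cells (750 cells/well, RPMI, 5% FBS, 37 degrees C).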
SW480 rerep – DNA re-replication induction in SW480 cells. SW480 DNA re-replication, Hoechst DNA content imaging, 48 h. Potency, µM (titrated, usually from 46.1 µM), inactives show at the highest dose re-replication activation, actives largely listed as activators. actives 1.8% (n = 340,000). AID 624297; note: % of control where 0% means no effect; nearly all actives have a fitted effect of over 55% in size
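Readout is total intensity of Hoechst-stained nuclei, excited at 405 nm and collected at 500-530 nm. Compound treatment lasted 48 hr at 37 C in 5% CO2 before staining.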
KB-3-1 cytotox – kills parental KB-3-1 adenocarcinoma cells. Potency, µM (highest dose often 46.1 µM), actives largely listed as cytotoxic. AID 1347075. KB-3-1 viability, CellTiter-Glo ATP luminescence, 72 h. actives 1.4% (n = 400,000); note: % is set by controls: 0 for no effect and ±100 for the full control effect; nearly all actives have a fitted effect of over 60% in size
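Cytotoxicity measured as CellTiter-Glo luminescence after 72 h at 37 C. Compound titrations were pinned onto drug-naive KB-3-1 parental adenocarcinoma cells grown in DMEM with 10% FBS, and normalized data fitted to concentration-response curves.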
Active calls of the source: *; i = inactive; u = inconclusive; x = no result shown; [ ] = remark or other dose. Only some compounds are listed: those with a hit (about 7.9% of all), similar ones and a draw of the others. Calls come from the whole dose curve; as a rule, active = well fitted curve in the direction sought with a large enough effect; inconclusive = small, poorly fitted or top-dose-only effect, or another doubt; inactive = no such curve, though single readings can be large; an effect the other way counts as inactive or inconclusive. Potency is the fitted concentration of half-maximal effect.

SMILES	KB-V1 MDR tox	MCF10A rerep	HT1080 IDH1KD tx	HT1080NT lethal	SW480 rerep	KB-3-1 cytotox
COc1ccc(Nc2nc(-c3c(C)nc4ncccn34)cs2)cc1	i	86%	0.0073µM*	0.013µM*	u	i
Cc1ccc(Cl)cc1N1CCN(C(=O)CCC(=O)O)CC1	i	9%	-2%	-3%	-16%	i
O=C(c1c[nH]c(C(=O)C(Cl)(Cl)Cl)c1)c1ccc(F)cc1F	i	3%	-1%	-1%	u	i
COCCNC(=O)C1(C)CCCN(Cc2cccc(OC(=O)c3ccccc3)c2)C1 (stereo unspecified)	i	x	9%	9%	x	i
Nc1nc(-c2ccc3c(c2)CCC(=O)N3)cs1	3.7µM*	6%	0%	1%	-2%	5.2µM*
Cc1ccc(C(=C2C3C=CC2C2C(=O)NC(=O)C32)c2ccc(C)cc2)cc1 (stereo unspecified)	15µM*	u	u	u	26%	u
CC1=NN(c2ccccc2)C(=O)/C1=C\C=C\c1ccccc1	i	u	3.7µM*	4.1µM*	u	i
Cc1ccc(C(C)C)c(OCc2ccc(C(=O)N/N=C/c3ccc(O)cc3O)cc2)c1	u	u	2.9µM*	6.5µM*	u	i
CC(C)C[C@H]1CNC(=S)N1C[C@H]1CCCN1C[C@H](CC(C)C)N1C[C@H](Cc2ccc(O)cc2)N(CCc2ccccc2)C1=S	u	x	u	18µM*	x	u
COc1cc2ncnc(NCc3ccc(C)o3)c2cc1OC	i	-2%	0%	0%	-9%	i
COc1ccccc1C(O)c1nccn1C (stereo unspecified)	i	19%	21%	5%	-2%	i
CC(=O)Nc1cc(C(=O)NCc2ccco2)ccc1Sc1ccc(Cl)cc1	u	15%	-4%	-4%	-10%	i
CC1Cc2nc(SCC(=O)N3CCc4ccccc43)n(C)c(=O)c2S1 (stereo unspecified)	2.6µM*	7%	0%	-1%	-4%	i
O=C(O)CN1CCN(CC(=O)O)CCN(CC(=O)O)CCN(CC(=O)O)CC1	i	-4%	16%	29%	-7%	i
Cc1ccc(N=C2C(=O)Nc3ccccc32)cc1	i	1%	1%	-1%	-12%	i
Cc1nc2c(-c3ccccc3)c(C)[nH]n2c(=O)c1Cc1ccc(C(C)C)cc1	u	x	x	x	x	i
COc1ccc2sc(-c3ccc(N(C)C)cc3)c(C#Cc3cncn3C)c2c1	u	u	26µM*	26µM*	1.3µM*	10µM*
O=C(Cc1cccs1)Nc1cccc(-c2nc3cc4ccccc4cc3[nH]2)c1	u	u	u	23µM*	1%	u
COc1ccccc1N(C)S(=O)(=O)c1ccc(C)c(C(=O)NC(C)c2ccccn2)c1 (stereo unspecified)	9.2µM*	14%	-1%	-5%	4%	i
CC(NNC(=S)N1CCN(c2ccccn2)CC1)c1nccc2ccccc12 (stereo unspecified)	0.46µM*	u	u	-19%	u	u
CCN(CC)CCC(=O)N1c2ccccc2Sc2ccc(NC(=O)OC)cc21	i	23µM*	-2%	-8%	u	i
Cc1nc2ccccc2c(=O)n1/N=C/c1cn[nH]c1-c1ccccc1	i	10%	-10%	-10%	-5%	u
CC(C)n1ncc2c(C(=O)Nc3ccccc3SCC(N)=O)cc(C3CC3)nc21	i	x	-16%	-22%	x	i
CN1CCN(C2Cc3ccc(F)cc3Sc3cc(F)c(Cl)cc32)CC1 (stereo unspecified)	i	u	u	26µM*	u	u
C=CCc1cc(OC)ccc1OCCN1CC(C)OC(C)C1 (stereo unspecified)	i	18%	3%	-1%	-20%	i
SMILES	KB-V1 MDR tox	MCF10A rerep	HT1080 IDH1KD tx	HT1080NT lethal	SW480 rerep	KB-3-1 cytotox
Cn1c(SCC(=O)c2ccc3c(c2)NC(=O)CO3)nc2ccccc21	u	-3%	30%	10%	-4%	i
Cc1cccc(NC2(C(=O)O)CCCC2)c1	i	-5%	0%	3%	-3%	i
O=C(O)C1CC=CCC1C(=O)Nc1ccc(S(=O)(=O)N2CCCc3ccccc32)cc1 (stereo unspecified)	i	u	5.6µM*	u	8%	u
Cc1ccc(S(=O)(=O)N2CCN(C(=O)CN3C(=O)CNC3=O)CC2)cc1	i	0%	3%	9%	-2%	i
Cc1sc2ncnc(NC3CCN(Cc4ccccc4)CC3)c2c1C	1.6µM*	17%	u	u	12%	u
COC(=O)C1=CN(c2ccc(OC)cc2)C(N)=C(C#N)C1c1cccc2ccccc12 (stereo unspecified)	u	x	u	u	x	18µM*
CCN(c1ccccc1)S(=O)(=O)c1ccc(NC(=O)c2nc(SC(C)C)ncc2Cl)cc1	i	x	x	x	x	i
COc1ccccc1NS(=O)(=O)c1cccc(NC(=O)c2ccc3ccccc3n2)c1	2.6µM*	-33%	2%	0%	-60%	u
COc1ccc(CNC(=O)C(=O)NCC2OCCCN2S(=O)(=O)c2cccs2)cc1 (stereo unspecified)	i	-3%	0%	0%	-4%	i
COc1ccc(CNC(=O)CNC(c2ccccc2)c2ccccc2)cc1OC	8.2µM*	20%	-2%	-6%	-3%	i
COc1ccc(S(=O)(=O)N2CCCCCC2)cc1C(=O)N1CCN(c2ccccc2O)CC1	u	-1%	8%	10%	4%	i
Fc1ccc(CN2CCN(C(=S)NCCc3ccccc3)CC2)c(Cl)c1	21µM*	23%	-27%	-19%	2%	u
CCN(CC(=O)Nc1ccc(NC(C)=O)cc1)C(=O)/C=C/c1ccc(C)o1	i	3%	1%	5%[9.24 µM]	-18%	i
CCc1ccc(-n2nc(C)c3c(C)cc(=O)n(CC(=O)Nc4cc(Cl)ccc4OC)c32)cc1	i	x	x	x	x	i
C/C(=N/NS(=O)(=O)c1ccc(C(C)(C)C)cc1)c1ccc2c(c1)OCO2	i	u	-6%	1%	-2%	i
Cc1ccc(-n2c(C)nc3c(cnn3-c3ccccc3Cl)c2=O)cc1C	21µM*	0%	-1%	17%	3%	u
CC(C(=O)NCC1CCCO1)N(C(=O)c1snc(C(N)=O)c1N)c1cccc(F)c1 (stereo unspecified)	12µM*	-6%	0%	-4%	-2%	i
COC(CNC(=O)c1ccc2c(c1)nc(C)n2-c1cccc(C)c1)OC	i	-2%	5%	27%	6%	i
c1ccc2c(c1)ccn2-n1ccc2ccccc21	i	x	x	x	x	i
